# HCMV antiviral – qHTS Assay for inhibitors of the human cytomegalovirus (HCMV); HFF cells, HCMV-luciferase reporter, 72 h; hits give low values; activity change, negative = inhibition, % at 57.5 µM; hit rate 4.5% among 410,000; in the data active = activity change below about -60%; inconclusive = no clear call, values can overlap the other calls; inactive = above about -39%
#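 Inhibition of viral replication was scored as loss of reporter luminescence in HFFs infected with HCMV-luciferase (MOI 1 PFU/cell) for 72 h; compounds tested at 2 doses, normalized to buffer and Salinomycin controls.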
# HCV inh – qHTS Assay for Inhibitors of Hepatitis C Virus (HCV); Huh7.5.1 HCVcc-Cre infection, luciferase reporter, 44 h; Potency, µM (series often up to 41.8 µM), without a hit: at the highest dose activity change, negative = inhibition, usual class: inhibitors; hit rate 3.4% among 340,000; AID 651820, 2012; active = well fitted inhibition curve with a large enough effect; inconclusive = small, poorly fitted or top-dose-only effect, or another doubt; inactive = no such curve, though single readings can be large or run the other way; also: potency is read from the fitted curve at half-maximal effect
#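 Whole-lifecycle infectious HCVcc-Cre system; cells 1,000/well, compound then virus (~0.5 moi) added 4 h after plating, 44 h culture. Luciferase read 15 sec following 15 min substrate incubation, room temp.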
# FMDV antiviral – High Throughput Screening for Foot and Mouth Disease Virus Antivirals; FMDV antiviral cell-based qHTS; Potency, µM (titrated, usually from 57.9 µM), without a hit: at the highest dose activity change, negative = inhibition, usual class: inhibitors; hit rate 1.2% among 410,000; AID 1159524, 2015; calls by dose curve; tested in HEK293T cells; also: read-out not given here; potency is read from the fitted curve at half-maximal effect; nearly all actives have a fitted effect of over 45% in size
# Lassa entry inh – qHTS for Inhibitors of binding or entry into cells for Lassa Virus; Potency, µM (series often up to 37.9 µM), without a hit: at the highest dose activity change, negative = inhibition, most hits filed as inhibitors; Lassa virus pseudotype entry inhibition, cell reporter; hit rate 1.2% among 300,000; calls by dose curve; tested in HEK293 cells; also: potency is read from the fitted curve at half-maximal effect; nearly all actives have a fitted effect of over 50% in size
# Marburg entry inh – qHTS for inhibitors of binding or entry into cells for Marburg Virus | hit rate 1.8% among 300,000 | Marburg virus pseudotyped entry inhibition, cell reporter | Potency, µM (titrated, usually from 37.8 µM), inactives show at the highest dose activity change, negative = inhibition, usual class: inhibitors | AID 540276, 2011; calls by dose curve; tested in HEK293 cells; also: potency is read from the fitted curve at half-maximal effect
# * = called active by the depositor; ? = inconclusive; . = no result shown; [ ] = another dose, or the depositor's remark. Rows were chosen to be rich in hits. Some 7.9% of all compounds tested hit in one or more screens of this group. % is scaled to controls: 0 for no effect and ±100 for the full control effect.
SMILES,HCMV antiviral,HCV inh,FMDV antiviral,Lassa entry inh,Marburg entry inh
CCOC(=O)c1cnc2cc(-c3ccc(OCC)cc3)nn2c1-c1ccccc1,?,.,-21.1%,?,.
Fc1ccc(-c2nnc(NC3=NCCCCC3)o2)cc1,-82.9*,-14.5%,10µM*,1µM*,?
Cc1c(CN2CCOc3c(cc(-c4ncc(C(F)(F)F)cc4Cl)cc3OCC3CCCO3)C2)cnn1C (stereo not given),.,.,3.6%,.,.
Cc1ccc(C(=O)c2no[n+]([O-])c2C(=O)c2ccc(C)cc2)cc1,-98.5*,?,?,-14.7%[46.1 µM],8.8%
COc1ccccc1NC(=O)c1ccc2oc(=O)c(S(=O)(=O)c3ccccc3)cc2c1,15.2,.,28.2µM*,?,6.5%[46.1 µM]
CCOc1ccc(NC(=O)CCNS(=O)(=O)c2ccc3c(c2)CCCC(=O)N3)cc1,1.2,.,-2.3%,-14.9%[46.1 µM],.
CCOc1ccc2nc(N(CCN(C)C)C(=O)c3cc4ccccc4cc3OC)sc2c1,.,-27.6%,-29.0%,.,.
CC(C)[C@@H](C(=O)NC1CC1)N1C(=O)N2CCc3c([nH]c4ccccc34)[C@@]2(C)C1=O,54.5,-22.5%,-27.2%,.,.
CCCOc1ccc(F)cc1-c1cc(C(=O)Nc2ccc(C)c(NS(C)(=O)=O)c2)[nH]n1,-32.0,.,35.5µM*,.,.
CC(=O)c1cccc(NC(=O)CCS(=O)(=O)c2cc(Br)cc3c2N(C(=O)C2CC2)CC3)c1,-9.6,.,-21.8%,?,5.3%[46.1 µM]
Cc1cccc(CNc2ccc(C(CC(N)=O)NC(=O)c3ccccc3)cc2[N+](=O)[O-])c1 (stereo not given),5.2,?,0.0%,.,.
CCc1ccccc1NC(=O)c1ccc(Cn2nc(N3CCN(c4ccccc4)CC3)ccc2=O)o1,-74.5*,.,?,-8.6%[46.1 µM],.
Cc1ccc(-n2nnnc2C2CCN(S(=O)(=O)c3ccc(OC(F)(F)F)cc3)CC2)cc1,-15.3,.,-7.9%,8.1%[46.1 µM],-3.8%[46.1 µM]
COc1cccc(-c2nc(SCC(=O)Nc3ccc4c(c3)OCCO4)c(-c3ccc(C)cc3)[nH]2)c1,-26.8,.,-14.5%,?,?
CCCC(=O)N1CCN(c2nc3ccccc3s2)CC1,?,?,1.6%,.,.
Cc1nn(-c2ccccc2)c(C)c1/C=N/NC(=O)c1cc(-c2ccc(Br)s2)[nH]n1,-27.8,?,-16.3%,6.51µM*,7.3µM*
COc1cccc(C(=O)NC2CCCc3ccccc32)c1 (stereo not given),26.2,-6.1%,31.7%,16.8%,-4.5%
COCCCNC(=O)c1sc2nc(C)c(C(=O)Nc3ccc(C)cc3C)c(-c3ccc(Br)cc3)c2c1N,-17.7,.,-29.2%,-25.0%[46.1 µM],?
COc1ccc(S(=O)(=O)N2CCC(c3nnnn3-c3ccccc3)CC2)cc1OC,-38.7,.,25.1µM*,?,-21.1%[46.1 µM]
Cc1cccc(NC(=O)CSc2nc(C)c(CC(=O)c3ccc(Br)cc3)c(C)c2C#N)c1C,-79.1*,-0.2%,0.0%,1.0%,?
O=C1CN(/N=C/c2ccc(-c3ccc([N+](=O)[O-])cc3)o2)C(=O)N1,.,.,-6.1%[97.4 µM],.,16.0%
O=c1c2ccccc2nc(N2CCCC2)n1-c1ccc(Cl)cc1,-62.7*,?,-26.4%,0.9%,11.0%
CC(O)CNc1nc2sc3c(c2c(=O)n1Cc1ccco1)CCCCC3 (stereo not given),34.5,-17.0%,6.7%,18.4%[46.1 µM],?
Cc1nn(-c2ccc(N3CCCCC3)nn2)c(C)c1CCC(=O)NCc1ccccc1,-34.9,.,9.1%,-2.9%[46.1 µM],.
Cc1ccc(/C=N/NC(=O)Cc2c(F)cccc2Cl)s1,-27.8,-20.5%,13.6%,.,.
SMILES,HCMV antiviral,HCV inh,FMDV antiviral,Lassa entry inh,Marburg entry inh
CCCCOc1c(Br)cc(CNCCCN2CCOCC2)cc1OC,-23.8,3.98µM*,-5.7%,?,?
CCCNC(=O)c1ccc2c(=O)c(O)c(-c3ccc(Cl)c([N+](=O)[O-])c3)[nH]c2c1,5.8,5.01µM*,-14.3%,.,.
Cc1ccc(N(C)S(=O)(=O)c2nnc(NC(=O)C3CCCCC3)s2)cc1,15.3,.,-9.0%,?,.
Cc1ccc2[nH]c3c(c2c1)CCCC3=O,145.4,10µM*,33.4%,14.3%,-18.0%[46.1 µM]
Cc1nn(-c2ccccc2)c(C)c1/C=N/NC(=O)c1cccs1,32.6,?,20.6%,3.16µM*,11.2µM*
Cc1ccc(NC(=O)c2ccc(CN3CC(=O)N4CCCCC4C3=O)cc2)cc1C (stereo not given),142.4,.,6.8%,1.6%[46.1 µM],.
Cc1nc2c(cc1C(=O)N/N=C/c1ccc(O)c(O)c1)c(=O)n(C)c(=O)n2C,-74.3*,?,-25.3%,0.9%,25.0%
C=CCc1cccc2cc(-c3nc4ccc(C(=O)O)cc4[nH]3)c(=O)oc12,57.0,.,15.8µM*,0.7%[46.1 µM],.
CC(=O)Nc1ccc(N=c2cc([N+](=O)[O-])cc(Cl)n2O)cc1,-85.0*,10µM*,0.3%,?,?
COc1cc(/C=N/NC(=O)c2cc(-c3ccccc3OC(C)C)nc3ccccc23)ccc1O,-20.9,-12.4%,?,5.8µM*,4.61µM*
Cc1nc(-c2ccc(Cl)cc2)sc1CCNC(=O)C(=O)Nc1ccc(F)cc1F,47.3,.,5.2%,6.7%[46.1 µM],.
COc1ccc2c(c1)sc(=NC(=O)CS(=O)(=O)c1ccc(F)cc1)n2C,-73.4*,?,-18.3%,-4.9%,?
CN(C)CCCCl,0.6,.,.,.,.
CC(Sc1nnc2c(n1)[nH]c1ccccc12)C(=O)NC1CCCCC1 (stereo not given),-30.0,5.62µM*,?,?,4.47µM*
COc1cccc(NC(=O)Nc2cc(-c3cn4cccnc4n3)ccc2C)c1,6.5,.,14.5%,?,10.9%[46.1 µM]
COC(=O)C1=C(c2cccc3c2S(=O)(=O)c2ccccc2-3)C[C@@H]2CC[C@H]1N2C(=O)N1CCc2cc(OC)c(OC)cc2C1,-14.5,10µM*,-30.2%,.,.
CCCCOC(=O)CSC1=C(C#N)[C@H](c2ccc3c(c2)OCO3)CC(=O)N1,.,.,.,.,7.4%
CN(C)CCNc1nc2sc3c(c2c(=O)n1CCc1ccccc1)CCCCC3,-98.9*,?,-22.9%,.,.
COc1ccc(CN=C(N)N=C(N)N)cc1Cl,?,?,-8.0%,?,-17.3%[14.2 µM]
CCCCN(CCCC)CCNC(=O)Cn1nc(C)n2c(cc3sccc32)c1=O,-6.2,.,-6.1%,.,-2.5%[46.1 µM]
CCN(CC)S(=O)(=O)c1cnccc1N1CCN(c2cccc(Cl)c2)CC1,-29.3,-18.2%,39.8µM*,?,?
COc1cccc(-n2cc(C(=O)Oc3cccc(C(F)(F)F)c3)c3ccccc3c2=O)c1,-14.0,.,-22.5%,15.1%[46.1 µM],.
COc1ccc2oc(=O)c(-c3nc4ccc(C)cc4[nH]3)cc2c1,59.6,.,24.0%,-5.1%[46.1 µM],.
O=C(/C=C/Nc1ccc(F)cc1F)c1ccc(Br)cc1,146.0,17.2%,13.0%,7.08µM*,?
COc1cc(C(=O)Nc2cccc(C)n2)ccc1OCC(=O)N1CCOCC1,0.0,3.8%,-13.1%,.,.
COCCn1c(SCC(=O)/C=C2\N(C)c3ccccc3C2(C)C)nnc1-c1ccncc1,-74.5*,?,?,?,-37.9%

# Source: PubChem BioAssay (National Center for Advancing Translational Sciences (NCATS))
